A number with no mark means an inactive call. The rule behind the calls is not given here.
Biological target: CD276, Q5ZPR3
Sequence (Q5ZPR3 whole entry): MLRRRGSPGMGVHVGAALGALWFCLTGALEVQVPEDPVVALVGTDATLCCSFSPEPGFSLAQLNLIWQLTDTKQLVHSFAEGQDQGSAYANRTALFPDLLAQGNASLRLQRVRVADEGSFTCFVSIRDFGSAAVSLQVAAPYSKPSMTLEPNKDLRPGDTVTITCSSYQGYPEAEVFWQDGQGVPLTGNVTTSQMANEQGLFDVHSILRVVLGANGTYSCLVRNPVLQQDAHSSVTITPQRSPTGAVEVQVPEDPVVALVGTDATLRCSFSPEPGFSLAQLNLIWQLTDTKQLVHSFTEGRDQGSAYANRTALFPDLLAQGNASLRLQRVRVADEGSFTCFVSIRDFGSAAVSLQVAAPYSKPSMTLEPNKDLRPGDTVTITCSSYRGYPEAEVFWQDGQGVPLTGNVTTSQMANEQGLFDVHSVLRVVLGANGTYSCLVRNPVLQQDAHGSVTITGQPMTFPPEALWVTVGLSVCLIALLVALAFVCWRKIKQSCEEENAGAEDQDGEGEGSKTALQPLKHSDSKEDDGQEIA

B1: design_617_b3fadc1d-0db4-4da8-8433-818493aa2ab2_977_dldesign_0_cycle1_af2pred (protein)
chain: AQAVQEKAAKALATASEVAEKDQSLVPEATEAMNKASQGVALVVAGNTEEGQKLVEEALKTAEKLKKKLE
binding in a display sort: not found

B2: design_617_b3fadc1d-0db4-4da8-8433-818493aa2ab2_1728_dldesign_0_cycle1_af2pred (protein)
chain: GAALAARHGAAAARGALQGTVEEAAAQLANGLKIAAQLAPADGAAYRAAVLAVIAQASPERAAAILALAG
binding in a display sort: not found

B3: design_616_e8336982-fa4d-4d7c-b06f-9007953e1994_2109_dldesign_0_cycle1_af2pred (protein)
chain: AAAAQAAAADAALAAATSMLEKAKEMAATNPESAKKAATVAVDLANYAIALPAATPEQKAQAQKIKEEAEALIASL
binding in a display sort: not found

B4: design_617_b3fadc1d-0db4-4da8-8433-818493aa2ab2_1042_dldesign_0_cycle1_af2pred (protein)
chain: MSAAEIIREALKLLKEAAKAAATDPAKAKELADKAIALGKENQGAALLLSNTARNLAATATPEEAAFLLEVAERARAVAEAL
binding in a display sort: not found

B5: design_617_b3fadc1d-0db4-4da8-8433-818493aa2ab2_1528_dldesign_0_cycle1_af2pred (protein)
chain: AQAVLQAASEAMVEAARVGSRASPEDRARLRALLAATSTAAIAAARGDGQAALDQAAALAAELTAAVEAVKARA
binding in a display sort: not found

B6: design_616_e8336982-fa4d-4d7c-b06f-9007953e1994_2151_dldesign_0_cycle1_af2pred (protein)
chain: GAAAAAEETAKKVAKYLVKGDAEEAAKEALKGHTKNQAQHIVLRAANLAAKETGKSQSIYAKAAEAIALIEA
binding in a display sort: not found

B7: design_617_b3fadc1d-0db4-4da8-8433-818493aa2ab2_1686_dldesign_0_cycle1_af2pred (protein)
chain: MEEYLEEAKRFAESVIELSKLLLEGAPYNPALSAASLAALRKQAKARAEEAAKIDPEAAEALEKAAKTAEEAEKKAKALAA
binding in a display sort: not found

B8: design_617_b3fadc1d-0db4-4da8-8433-818493aa2ab2_797_dldesign_0_cycle1_af2pred (protein)
chain: AEELAEEAKKYIEEARKKVTELYNEAGATELAEEANEKLESAREIVESGREHPELLPAAVAFARSVADAQLRKAESLV
binding in a display sort: not found

B9: design_617_b3fadc1d-0db4-4da8-8433-818493aa2ab2_820_dldesign_0_cycle1_af2pred (protein)
chain: AEGKALVEQAKALAAQGAAHPQHAAAVAGTLANIGKYLAKLGPEYAKAAADVLNAFAKAVPSVAAQAKAAAAELEKLAKEA
binding in a display sort: not found

B10: design_617_b3fadc1d-0db4-4da8-8433-818493aa2ab2_1373_dldesign_0_cycle1_af2pred (protein)
chain: DAALRFAEAQLRRIERLAAEIIALGGPAWAPEAEALVAEAREALELIKTDPGAGMALLIETIERAYALLAEVRAAAA
binding in a display sort: not found

B11: design_616_e8336982-fa4d-4d7c-b06f-9007953e1994_2432_dldesign_0_cycle1_af2pred (protein)
chain: NQTKSLAQGAIAMAEAIAEELRRLGDEESAKKVEEMAKEAKKLIEEGKYEEALKVATEGVAYGAERVAALR
binding in a display sort: not found

B12: design_617_b3fadc1d-0db4-4da8-8433-818493aa2ab2_944_dldesign_0_cycle1_af2pred (protein)
chain: AEAAAIEQLNTAVEIIESAAKAGERFARAAAGLFITLARQYADVVPKETLTALAERATAAAAPVPAVAERLAAALQEVIEA
binding in a display sort: not found

B13: design_617_b3fadc1d-0db4-4da8-8433-818493aa2ab2_734_dldesign_0_cycle1_af2pred (protein)
chain: MAEEIIREATRVATEAARLAVKYGNEVANKALALAVEAMELAASGENAEEAKKKLEEAKKLLEEAKKIAKEKE
binding in a display sort: not found

B14: design_616_e8336982-fa4d-4d7c-b06f-9007953e1994_2036_dldesign_0_cycle1_af2pred (protein)
chain: GAEELAAEARKAYNEMLELLEKAKETGKTEEYVKKAAEIGRANPIAGQMAMNTVAARDPELAAKLRKAMA
binding in a display sort: not found

B15: design_617_b3fadc1d-0db4-4da8-8433-818493aa2ab2_522_dldesign_0_cycle1_af2pred (protein)
chain: ADPAQASQQALNAAKAAIKSAARAAKAGNLEDAKKLAEVAADLIAQASPEQAAEALKVAKEEAAEVPEIAEYMISKAEAALAQAKARA
binding in a display sort: not found

B16: design_617_b3fadc1d-0db4-4da8-8433-818493aa2ab2_117_dldesign_0_cycle1_af2pred (protein)
chain: AEKDEEAKKLVEKAKELAEAGLQTAQATGNVALAQAAANMAKALAKEAIRLAEDEKVKEEAKKEAKQAEKALKQAKA
binding in a display sort: not found

B17: design_617_b3fadc1d-0db4-4da8-8433-818493aa2ab2_588_dldesign_0_cycle1_af2pred (protein)
chain: AAAEAAKLQAERDALIKKALEAIEEASALAKELGNQEALALVHKSLTLIAKSLGADAETGLKLAKEALKAAEAALALLKKA
binding in a display sort: not found

B18: design_617_b3fadc1d-0db4-4da8-8433-818493aa2ab2_1083_dldesign_0_cycle1_af2pred (protein)
chain: GDPEASKEALEYAKKAEELVKKAEELKDNPELAKKLIEEAKKHIHLALAEAGKAYPEVAQKVLTTVEKVLEKIKEL
binding in a display sort: not found

B19: design_617_b3fadc1d-0db4-4da8-8433-818493aa2ab2_836_dldesign_0_cycle1_af2pred (protein)
chain: VTPEEAKKRVEELVEEAIKLAEKADPAEAEKIRKTYETEGPLAAAAVIWAIGNRFAEKPETKEIGERLRELAIEAIRLLLAAAAA
binding in a display sort: not found

B20: design_617_b3fadc1d-0db4-4da8-8433-818493aa2ab2_145_dldesign_0_cycle1_af2pred (protein)
chain: LQETADKAIEAANKLAELDPEVGDALKTAAETALAQGNEAQARAVKNMAESAYKYFSAKAEAAKAAAEAAA
binding in a display sort: not found

B21: design_617_b3fadc1d-0db4-4da8-8433-818493aa2ab2_224_dldesign_0_cycle1_af2pred (protein)
chain: AEAQALLDQAKAYLAQGTALFQSDPSLSSQALQQFGLAYIYASRAAALATAAGDTATADAAKAVQDQALANMQAIAAS
binding in a display sort: not found

B22: design_617_b3fadc1d-0db4-4da8-8433-818493aa2ab2_1296_dldesign_0_cycle1_af2pred (protein)
chain: DGEKIQEVLDKAKELYKIAKEIEKKNPEYGKEILKLVQEALSLIAKGNAEEAMKKMEEAEKYAEEVKKKLKEEE
binding in a display sort: not found

B23: design_617_b3fadc1d-0db4-4da8-8433-818493aa2ab2_636_dldesign_0_cycle1_af2pred (protein)
chain: TATLKEILAKVEKALELLKNASPETLNQALSLLTQAWALANKVDPAVAAAINAAIAALVDGMAKGVEVASKEGSAAAEKAIAAVKAAI
binding in a display sort: not found

B24: design_617_b3fadc1d-0db4-4da8-8433-818493aa2ab2_49_dldesign_0_cycle1_af2pred (protein)
chain: SKLSEEAKKKAEEYLKKAEEAYKLAKEDPAAGQAKLSEILTKAMEAQTEFYKKDPSNKEALDYLNKTIQTITKYLVEAAKL
binding in a display sort: not found

B25: design_617_b3fadc1d-0db4-4da8-8433-818493aa2ab2_1384_dldesign_0_cycle1_af2pred (protein)
chain: MEELMEKVKSLGQAAIVAATAAKSAAAAGNTDAARVLLAQARRWLEEAGEAAEKAGEEAKEVYEEVRKVVEAEIAAAEAAIAAA
binding in a display sort: not found

B26: design_616_e8336982-fa4d-4d7c-b06f-9007953e1994_2209_dldesign_0_cycle1_af2pred (protein)
chain: NAEAGKYLEEALKLAAEAQKAAAANPAVAPEVIAQASRLVAEAAKAALAGDTKAAKEYLEKMKELRDAAKAALAAA
binding in a display sort: not found

B27: design_617_b3fadc1d-0db4-4da8-8433-818493aa2ab2_655_dldesign_0_cycle1_af2pred (protein)
chain: AEEEERLRRQAEGLYELTKAVAEYLAKNPAAAEQAKALKEKAEKAFEEGMKEHPAEAIRRLQAVLNEASRAAIAASA
binding in a display sort: not found

B28: design_616_e8336982-fa4d-4d7c-b06f-9007953e1994_2365_dldesign_0_cycle1_af2pred (protein)
chain: DVGAATVAAVNATAAAALAAVKEAAKLSPEEAKAATGAALAALADTVGQANKAALAHPEHSAQIVGTGVDALAAVQAAADEAIAKAKA
binding in a display sort: not found

B29: design_617_b3fadc1d-0db4-4da8-8433-818493aa2ab2_1081_dldesign_0_cycle1_af2pred (protein)
chain: GEEAAKKAQELVEKIKKLAKEIAAGTAEQAAKLLEEALKYAKEAYKLAAKADPETAAKLSAAANEELAKANRAAIALQRA
binding in a display sort: not found

B30: design_617_b3fadc1d-0db4-4da8-8433-818493aa2ab2_943_dldesign_0_cycle1_af2pred (protein)
chain: AEAAQEAAVADMEKAAAIAKKYAELFPSTADALIKAAEDALAAVKANKETAAETAKAGLKALNATIAAAMRQALADSAA
binding in a display sort: not found

B31: design_617_b3fadc1d-0db4-4da8-8433-818493aa2ab2_1433_dldesign_0_cycle1_af2pred (protein)
chain: GVAEQAIRGLARNTVAAIEAGTLTEEGLEKALELIRGIGEAAGPAARAVAEEAIERVREAWERRKRAEAEAAAA
binding in a display sort: not found

B32: design_616_e8336982-fa4d-4d7c-b06f-9007953e1994_2287_dldesign_0_cycle1_af2pred (protein)
chain: TPEQLKQAAKQALAAAKALVKNAKQASLEDAKKLAEVAKDLTENAIKAAAKAGPEAEKEAKAKAEEIKKAAEEAIAAKEA
binding in a display sort: not found

B33: design_617_b3fadc1d-0db4-4da8-8433-818493aa2ab2_206_dldesign_0_cycle1_af2pred (protein)
chain: ADALTKKTAEAIYQQVKKRAEELLKKAKEGTPELAKELAKELKKIAEANAKALSSLGPLGEEYAKKVKEYAEKVIKEIEKII
binding in a display sort: not found

B34: design_617_b3fadc1d-0db4-4da8-8433-818493aa2ab2_1106_dldesign_0_cycle1_af2pred (protein)
chain: GARARMEASIAQARELAAAAVAQAAAVDPAAAAAAAAALDALLAAAEAALAAGDYDAAAAAINAAVTLAIKWMQAAAAA
binding in a display sort: not found

B35: design_617_b3fadc1d-0db4-4da8-8433-818493aa2ab2_1003_dldesign_0_cycle1_af2pred (protein)
chain: KAAALHAIKVAETLLKKAKEFLEKGKEEGPEYYKMAYATAQSAILVAQGAVEVAKKVSKKLYKKAKKLLEEAKKLAEEAKKLAE
binding in a display sort: not found

B36: design_617_b3fadc1d-0db4-4da8-8433-818493aa2ab2_1608_dldesign_0_cycle1_af2pred (protein)
chain: SEAERIAKAAKEMIEQQKKAGVEGSPVSAEISAKNMEANAKAHSKAIIAADPKTGKKLAKEVKKYAEEAKKEVEEAAKKKLAA
binding in a display sort: not found

B37: design_616_e8336982-fa4d-4d7c-b06f-9007953e1994_2198_dldesign_0_cycle1_af2pred (protein)
chain: MEEERRKKAEELLEKATKELKAMQAQAEALAKAGDIGAATQLVVDAARYGAEVTREAEKIDPEVAEKMAEVTNKIIAAALKALTAYAA
binding in a display sort: not found

B38: design_616_e8336982-fa4d-4d7c-b06f-9007953e1994_2162_dldesign_0_cycle1_af2pred (protein)
chain: MLTPEQLQASINAIKAATRKAVEMARAGNEESAEKLLEVARDIAEALLKTDPEAGKEALKIVEEGEEEARKAAEEVRA
binding in a display sort: binds (active)
